Our source for the calcium response (agonist-mode artifact) values is PubChem BioAssay AID493001 (Johns Hopkins Ion Channel Center, 2010).

Out of some 1,900 compounds screened, about 430 (23%) were called active.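 The calls were made as follows: active = duplicate-averaged calcium rise in uninduced cells above buffer wells' mean plus 5 SD; inactive = the rest.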 The list is a sample of the results.

The nature of this assay: direct calcium signal without carbachol stimulation – cell-based, HEK293 M3R, non-induced, no carbachol, second counter-screen, artefact control for RGS4 inhibitor project, confirmation (AID 493001). The conditions noted are these: Fluo-4 calcium, at 10 µM; stronger effect = higher value, normalised: buffer wells 0%, carbachol wells 100%.
Consider `O=C(O)C(c1ccccc1)N1C(=O)/C(=C\c2ccc(-c3cccc(Cl)c3)o2)SC1=S` (configuration not stated), for which the calcium response (agonist-mode artifact) is 599% (active).
In the case of `CNCC(O)c1ccc(O)c(O)c1` (configuration not stated), the calcium response (agonist-mode artifact) result is “inactive”.
The same measure for `O=C(O)c1ccc2c(=O)n3c(nc2c1)/C(=C/c1ccc(Cl)c([N+](=O)[O-])c1)CC3`: “inactive”; for `O=[N+]([O-])c1c(NCCO)cc(Sc2nc3ccccc3s2)c2nonc12`: 114% (active).
The same measure for `CCOC(=O)C1=NN(c2ccc(Cl)cc2)/C(=C/C2=NCCc3cc(OC)c(OC)cc32)S1`: 7% (active).
Consider `COc1ccccc1C1C(C#N)=C(N)Oc2c1c(-c1ccccc1)nn2-c1ccccc1` (configuration not stated), for which the calcium response (agonist-mode artifact) was 8% (active).
Turning to `CCCCC1S/C(=N/N=C/c2cccs2)NC1=O` (configuration not stated), the calcium response (agonist-mode artifact) result is “inactive”.
Regarding `CCCCOC(=O)CNc1nnc(SCC(=O)OCC)[nH]c1=O`, the calcium response (agonist-mode artifact) entry is “inactive”.
For the molecule `Cc1c(NC(=O)c2coc(=O)c(Br)c2)c(=O)n(-c2ccccc2)n1C`, the calcium response (agonist-mode artifact) result was “inactive”.
As for `COc1cc2c(cc1O)C(SC)=NC(C)(C)C2`, the calcium response (agonist-mode artifact) entry was “inactive”.
As for `CC(=O)Nc1ccc(S(=O)(=O)Nc2nc(-c3ccc(C(C)(C)C)cc3)cs2)cc1`, the calcium response (agonist-mode artifact) result is “inactive”.
For `Oc1ccc(-c2[nH]ncc2-c2nc3ccccc3s2)c(O)c1`, the calcium response (agonist-mode artifact) result was “inactive”.
The same measure for `O=C1c2ccccc2NC(c2ccc(-c3cccc(Cl)c3)o2)N1O` (configuration not stated): “inactive”; for `CNc1nc(Nc2ccc(C)c(Cl)c2)nc(N)c1[N+](=O)[O-]`: “inactive”.
Regarding `O=C(CCN1CCc2ccccc2C(O)(c2ccccc2)C1)c1ccc2c(c1)OCCO2` (configuration not stated), the calcium response (agonist-mode artifact) is 11.5% (active).
Turning to `Cc1cc(C)nc(S/C=C/C(=O)c2ccccc2)n1`, the calcium response (agonist-mode artifact) result is “inactive”.
The same measure for `Nc1ccccc1SC(C[N+](=O)[O-])c1ccccc1` (configuration not stated): 26% (active); for `Cn1c(-c2ccco2)nc2cc3ccccc3cc21`: “inactive”; for `COc1ccc2c(c1OC)C(=O)OC2Nc1nc(-c2ccccc2)cs1` (configuration not stated): “inactive”.
The same measure for `O=C1Nc2ccc(Br)cc2/C1=N/N=C/C1=C(N2CCOCC2)C(=C\c2ccccc2)/CC1`: “inactive”; for `CCn1c(O)c(N=NC2=NC(=O)CS2)c2cc(C)ccc21`: “inactive”; for `Cc1ccc(-c2c3c(=O)n(C)c(=O)n(C)c3cn2-n2cnnc2)cc1`: “inactive”.
The same measure for `Cc1ccc(C)c(Cn2nnc3c(=O)[nH]c(C(=O)Nc4ccc(F)cc4)nc32)c1`: “inactive”; for `COc1ccc(/C=C/C(=O)c2ccc(OC)cc2O)cc1`: 11.5% (active); for `O=C(Nc1ccccc1)OCc1cc(-c2ccc(Cl)cc2)on1`: “inactive”.
Regarding `Cc1ccc(NC(=O)c2c(NC(=O)CCC(=O)O)sc3c2CCCCC3)cc1`, the calcium response (agonist-mode artifact) result is “inactive”.
As for `O=C1NC(c2ccc(-c3ccccc3[N+](=O)[O-])o2)C(C(=O)c2ccc(Cl)cc2)C(O)(C(F)(F)F)N1` (configuration not stated), the figure is 7% (active); as for `Cc1cc(-c2n[nH]c(=S)n2/N=C/C(Br)=C/c2ccccc2)n[nH]1`, “inactive”.
Consider `COc1ccc(OC)c(S(=O)(=O)N2CCCC(C(=O)N3CCC(C(N)=O)CC3)C2)c1` (configuration not stated), for which the calcium response (agonist-mode artifact) result was “inactive”.
Turning to `CCOC(=O)C1CCN(C(c2cc3cc(C)cc(C)c3[nH]c2=O)c2nnnn2C2CCCCC2)CC1` (configuration not stated), the calcium response (agonist-mode artifact) result is “inactive”.
Consider `C=C(C)C(=O)O[C@H]1C/C(C)=C\C(=O)/C=C(\C)[C@H](O)[C@@H]2OC(=O)C(=C)[C@@H]21`, for which the calcium response (agonist-mode artifact) entry is “inactive”.
With `CCOc1ccc(/C=N/NC(=O)CSc2ccccn2)cc1O`, the calcium response (agonist-mode artifact) entry is “inactive”.
As for `CC(C)Cc1nc(Nc2ccc(S(=O)(=O)N3CCCC3)cc2)c2nnn(Cc3ccccc3)c2n1`, the entry is “inactive”.
As for `Cc1nc(-c2ccccc2)sc1C(=O)/C=C/c1ccccc1`, the figure is 22.5% (active); as for `Brc1ccc(-c2csc(N/N=C/c3cccnc3)n2)cc1`, “inactive”.
With `c1ccc(C[C@H]2CNCCN2CCC23CC4CC(CC(C4)C2)C3)cc1`, the calcium response (agonist-mode artifact) result was “inactive”.
On to `Oc1ccc(/C=N/Nc2ccc(C(F)(F)F)cn2)cc1O`, for which the calcium response (agonist-mode artifact) entry is “inactive”.
As for `C=CCSc1nc2c(c(=O)[nH]1)C(C(C)C)C(C#N)=C(N)O2` (configuration not stated), the entry is “inactive”.
As for `C[C@H](NC(=O)c1nc[nH]c1C(=O)NCC(=O)OC(C)(C)C)c1ccccc1`, the entry is “inactive”; as for `O=[N+]([O-])/C=C/c1ccc2c(ccn2Cc2ccccc2)c1`, 104% (active).
As for `Nc1cccc(-c2cc(-c3ccccc3)nc(-c3cccc(N)c3)n2)c1`, the entry is “inactive”; as for `C#CCOc1ccc(/C=C2/C(=O)NN(c3ccccc3)C2=O)cc1OC`, “inactive”; as for `COCCCNC(=S)N(CCN(C)C)Cc1cc2cc3c(cc2[nH]c1=O)OCCO3`, “inactive”.
`CCc1ccc(C2C(C#N)=C(N)N(N3CCOCC3)C3=C2C(=O)CC(C)(C)C3)s1` (configuration not stated): the calcium response (agonist-mode artifact) result is “inactive”.
In the case of `COc1ccc(/C(O)=C2/C(=O)C(=O)N(c3nc(C)c(C)s3)C2c2ccco2)cc1` (configuration not stated), the calcium response (agonist-mode artifact) result was “inactive”.
For `O=C(/C=C/c1ccc(Cl)c([N+](=O)[O-])c1)c1ccc(O)cc1`, the calcium response (agonist-mode artifact) entry was “inactive”.
The same measure for `CS(=O)(=O)N(CC(O)Cn1c2ccccc2c2ccccc21)c1cccc2ccccc12` (configuration not stated): “inactive”.
As for `O=C(NCc1ccccc1)c1ccc(S(=O)(=O)Nc2cccc(C(F)(F)F)c2)cc1`, the figure is 13% (active); as for `O=C(N/N=C/c1ccccc1O)/C(=C/c1ccccc1)CCO`, “inactive”; as for `Cc1ccc(Nc2nc(N)nc(CN3CCN(Cc4ccccc4)CC3)n2)cc1Cl`, “inactive”.
With `C#CCOc1ccc(/C=C2/C(=O)ON=C2C)cc1OCC`, the calcium response (agonist-mode artifact) result was “inactive”.
Turning to `COc1cc(/C=C2/SC(=S)N(Cc3ccccc3)C2=O)cc(OC)c1O`, the calcium response (agonist-mode artifact) was 37.5% (active).
Take `CCOC(=O)[C@@H]1[C@H]2COc3ccc(Br)cc3[C@H]2N2C(=O)N(c3ccc(Cl)cc3)C(=O)[C@@]12C`: the calcium response (agonist-mode artifact) result is “inactive”.
As for `COC(=O)Cn1cc(/C=C/[N+](=O)[O-])c2ccccc21`, the figure is 11.5% (active); as for `Cc1ccc(SC(CC(=O)c2ccc(C(C)(C)C)cc2)C(=O)O)cc1` (configuration not stated), “inactive”.
`CCc1ccc2oc(-c3ccc(N)cc3)nc2c1`: the calcium response (agonist-mode artifact) entry was “inactive”.
The same measure for `COc1ccc(-c2csc(Nc3ccc(O)cc3)n2)cc1`: “inactive”; for `Cc1ccc(Nc2nc(N)nc(CSc3nnc(C)s3)n2)cc1`: “inactive”; for `COC(=O)C1CCN(C(=O)c2cc(=O)[nH]c3ccccc23)CC1`: “inactive”.
As for `O=C(O)c1ccc2c(c1)C(=O)N(c1ccc(/C=C/C(=O)c3ccccc3)cc1)C2=O`, the entry is “inactive”; as for `CCC(c1nnnn1Cc1ccco1)N(Cc1cc2cc(OC)ccc2[nH]c1=O)C1CCCCC1` (configuration not stated), “inactive”; as for `Cc1ccc(Sc2cc(N3CCOCC3)nc(-c3ccccc3)n2)cc1`, 17% (active).
In the case of `COc1ccc(C(C[N+](=O)[O-])n2nc(C)cc2C)cc1` (configuration not stated), the calcium response (agonist-mode artifact) is 16% (active).
Regarding `Cc1nn(C(C)C(=O)N2CCOCC2)c(=O)c2nn(-c3ccccc3)c(C)c12` (configuration not stated), the calcium response (agonist-mode artifact) result is “inactive”.
`O=S(=O)(Nc1nccs1)c1ccc2c(c1)OCCO2`: the calcium response (agonist-mode artifact) result was “inactive”.
The same measure for `Cc1ccc(/C=C2\CCn3c2nc2cc(C(=O)O)ccc2c3=O)c(C)c1`: “inactive”; for `O=C(/C=C/c1ccc(Cl)c([N+](=O)[O-])c1)c1cccnc1`: “inactive”; for `Cc1noc(NS(=O)(=O)c2ccc(N/C=C/C(=O)c3ccccc3)cc2)c1C`: “inactive”.
As for `COc1cc(/C=C2/C(=O)ON=C2C)ccc1OCc1ccccc1F`, the figure is 222% (active).
As for `S=c1[nH]nc(-c2cccnc2)n1/N=C/C(Cl)=C\c1ccccc1`, the entry is “inactive”; as for `C=CCOc1ccc(/C=C2/C(=O)ON=C2C)cc1OCC`, 10% (active).
With `Cc1ccc(S/C(=N\S(=O)(=O)c2ccc(Cl)cc2)c2ccccc2)cc1`, the calcium response (agonist-mode artifact) was 25% (active).
Take `CCOc1ccc(NC(=O)C/C(C)=N/NC(=O)Cc2cccs2)cc1`: the calcium response (agonist-mode artifact) entry was “inactive”.
As for `O=C(COC(=O)c1cccc(Br)c1)Nc1cccc2c1C(=O)c1ccccc1C2=O`, the entry is “inactive”; as for `C1=C(N2CCOCC2)/C(=C/c2nc3ccccc3[nH]2)CC1`, 185% (active).
For the molecule `COc1ccc(S(=O)(=O)Nc2ccc(O)c(Sc3nc4ccccc4s3)c2)cc1`, the calcium response (agonist-mode artifact) result was “inactive”.
Regarding `Cc1ccsc1/C=N/n1c(=S)[nH]nc(C)c1=O`, the calcium response (agonist-mode artifact) entry is “inactive”.
Consider `COc1cc(Br)cc(/C=N/c2ncn[nH]2)c1O`, for which the calcium response (agonist-mode artifact) entry is “inactive”.
The same measure for `O=C(NCCCc1ccccc1)C1CCC(CNc2c(N3CCCCC3)c(=O)c2=O)CC1` (configuration not stated): “inactive”; for `COc1cc(/C=C2/C(=O)NN(c3cccc(Cl)c3)C2=O)cc(Br)c1O`: 43.5% (active).
The same measure for `O=C(Nc1ccc(Cl)cc1)OCc1cc(-c2ccccc2)on1`: “inactive”.
Turning to `Cc1nn2c(=O)cc(COC(=O)c3ccc(NC(=O)C(C)(C)C)cc3)nc2s1`, the calcium response (agonist-mode artifact) result was “inactive”.
On to `CC(C)c1nc(SCC(=O)Nc2cccc(C(=O)O)c2)c2c3c(sc2n1)CCCC3`, for which the calcium response (agonist-mode artifact) entry was “inactive”.
`Cc1nc(Nc2ccc(S(=O)(=O)N3CCCC3)cc2)c2nnn(Cc3ccccc3)c2n1`: the calcium response (agonist-mode artifact) result was “inactive”.
As for `COc1ccc(NCc2nnc(SCc3ccccc3)n2-c2ccc(OC)cc2)cc1`, the entry is “inactive”; as for `O=C(/C=C/Sc1ncn[nH]1)c1ccc(Cl)cc1`, 9% (active).
Regarding `CCc1nnc(NS(=O)(=O)c2ccc(N=Cc3c(C)[nH]n(-c4ccc(C)cc4)c3=O)cc2)s1`, the calcium response (agonist-mode artifact) entry is “inactive”.
